Compounds without any hit were thinned out: in the full panel of roughly 83,000, 20% have a hit.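 Activity criterion: percent growth below 10, measured after cells in 96-well plates were exposed to a single compound concentration for 48 hours.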 Calls of active or inactive are those of the source.
What follows are compounds tested on NCI-H23 lung (assay: NCI-60 one-dose screen, 48 h (100 = growth as untreated, 0 = no growth, -100 = all killed)). Settings: 10 µM unless noted.
For `CCn1c(Cc2ccccc2Nc2c(Cl)cccc2Cl)nnc1SCC(=O)Nc1cccc(OC)c1`, the growth was 85% (inactive).
With `COc1ccc2nc(C)cc(Sc3nc4ccccc4s3)c2c1` the growth was 29.4% (inactive).
In the case of `COc1cnc2c(c1)C(=O)c1c-2n(CCCN2CCN(C)CC2)c(=O)c2cc(Cl)ccc12`, the growth is reported as 47.9% (inactive).
For `c1cn2cc(-c3ccc4ncn(C5CCCCC5)c4c3)nc(-c3ccc4c(c3)ncn4C3CCCCC3)c2n1`, the growth was -41.5% (active).
`CN1C(=O)N(C)C2C1NN=c1s/c(=C\c3ccc(C(F)(F)F)cc3)c(=O)n12` (stereo not drawn) was tested, and the growth was 39.5% (inactive).
In the case of `CN1C(=O)N(C)C2C1NN=c1s/c(=C\c3ccsc3)c(=O)n12` (stereo not drawn), the growth is reported as 59.4% (inactive).
For `C/C(=N\Nc1ccc([N+](=O)[O-])cn1)c1ccc(N)cc1`, the growth was 109% (inactive).
`COc1ccccc1/C=N\Nc1ccc([N+](=O)[O-])cn1` was tested, and the growth was 101% (inactive).
With `CCCCCCCCCCCCCCCCCC(=O)[O][Sn]([CH2]CCC)([CH2]CCC)[CH2]CCC` the growth was -81.7% (active).
For `C[C@H](NC(=O)c1snnc1C1CC1)c1c(F)cccc1Cl`, the growth was 97.3% (inactive).
For `CC(C)c1cccc(C#N)c1`, the growth was 92.8% (inactive).
In the case of `CN1C(=O)N(C)C2C1NN=c1s/c(=C\c3ccc(Br)cc3)c(=O)n12` (stereo not drawn), the growth is reported as 41.9% (inactive).
`O=C1SCN(Cc2ccccc2)CN1Cc1ccccc1` was tested, and the growth was 91.2% (inactive).
With `C[N+](C)(C)CC(=O)N/N=C\c1ccco1` the growth was 99.6% (inactive).
With `COc1cc(C2CC(c3ccc(Cl)cc3)=NN2C(C)=O)ccc1Oc1nc2c(c(=O)n(C)c(=O)n2C)n1C` (stereo not drawn) the growth was 84.2% (inactive).
In the case of `CCN1CCN(Cc2ccc(NC(=O)Nc3ccc(-n4ccc5c(NC(=O)c6ccccc6)nccc54)cc3)cc2C(F)(F)F)CC1`, the growth is reported as -51.5% (active).
`Nc1nc(N)c2cc(NCc3ccc(Cl)c(Cl)c3)ccc2n1` was tested, and the growth was -88% (active).
With `O=c1oc2ccccc2cc1-c1cc(-c2ccc(-c3cc(-c4cc5ccccc5oc4=O)nc(-c4cc5ccccc5oc4=O)c3)cc2)cc(-c2cc3ccccc3oc2=O)n1` the growth was 98.5% (inactive).
For `C=C1C(=O)O[C@H]2[C@H]1CC/C(COC(=O)N[C@@H](Cc1c[nH]c3ccccc13)C(=O)OC)=C\CC[C@@]1(C)O[C@@H]21`, the growth was 68.5% (inactive).
For `COc1cc(OC)c(Cl)cc1N`, the growth was 105% (inactive).
`COC(=O)c1ccc2c(c1)nc(-c1cc3ccccc3[nH]c1=O)n2-c1cc(C(C)(C)C)[nH]n1` was tested, and the growth was 44.7% (inactive).
`Fc1ccc(-c2nc(-c3ccc(-c4nc5ccc(F)cc5[nH]4)cc3)no2)cc1` was tested, and the growth was 67.7% (inactive).
With `CCCC(CCC)(C(N)=O)C(=O)O` the growth was 105% (inactive).
`CNC(=O)OC1C(O[C@H]2C[C@H]3[C@@H]4CC=C5C[C@@H](O)CC[C@]5(C)[C@H]4CC[C@]3(C)[C@H]2[C@H](C)C(=O)CCC(C)C)OCC(O)C1OC1OCC(O)C(O)C1OC(=O)c1ccc(OC)cc1` (stereo partly drawn) was tested, and the growth was 39.3% (inactive).
With `CC(=O)O[C@@H]1CC2C(C)(C)CCCC2(C)C2=C1C(=O)C(C(C)C)=CC2=O` (stereo partly drawn) the growth was 8.94% (active).
For `CC(=O)Oc1c(Cl)c(Cl)c(Cl)c(Cl)c1Cl`, the growth was 95.3% (inactive).
In the case of `Oc1c(C(Nc2ccccc2Br)c2ccccc2)ccc2cccnc12` (stereo not drawn), the growth is reported as 22.2% (inactive).
`O=C1C(Cl)=C(Nc2cccc3ccccc23)C(=O)c2ccccc21` was tested, and the growth was 73.6% (inactive).
For `Nc1c(C(=O)Nc2ccccc2)sc2nc3c(cc12)C(=O)CCC3`, the growth was 39.5% (inactive).
`CCOCCNc1ccc(S(=O)(=O)c2ccc(N)cc2)cc1N` was tested, and the growth was 92.5% (inactive).
`CCCCSc1ncnc2c1ncn2C1CCCCO1` (stereo not drawn) was tested, and the growth was 106% (inactive).
In the case of `CCNCCCn1c2c(c3ccc(Cl)cc3c1=O)C(=O)c1cc(OC)cnc1-2`, the growth is reported as 28.8% (inactive).
With `COc1ccc2nc3ccccc3c(NCc3ccc(C)cc3)c2c1` the growth was 28.3% (inactive).
`C=CCOC(=O)C1=C(C)NC2=C(C(=O)CCC2)C1c1ccc(F)cc1` (stereo not drawn) was tested, and the growth was 92.4% (inactive).
For `O=C(O)C(CCc1ccccc1)NCc1ccccc1` (stereo not drawn), the growth was 94.9% (inactive).
With `COc1ncnc2[nH]cc(CN3CCN(c4ccc(F)cc4)CC3)c12` the growth was 98.4% (inactive).
In the case of `O=S(=O)(Cc1ccc(Cl)cc1Cl)c1ccc(Cl)cc1`, the growth is reported as 50.2% (inactive).
For `COc1ccc(-c2nc3ccccc3n3cccc23)cc1`, the growth was 86.1% (inactive).
